Screening data deposited in PubChem by National Center for Advancing Translational Sciences (NCATS).
Tau fibril FP: qHTS for Inhibitors of Tau Fibril Formation, Fluorescence Polarization; Microtubule-associated protein tau (Homo sapiens), P10636; K18 P301L tau heparin fibrillization, Alexa594 FP, 6 h; Potency, µM (titrated, usually from 57.7 µM), without a hit: top-dose activity, negative = inhibition, most hits filed as inhibitors; 280,000 compounds, 0.39% hits; also: potency is read from the fitted curve at half-maximal effect; nearly all actives have a fitted effect of over 55% in size
Target sequence (P10636 561-689 P618L limits assumed): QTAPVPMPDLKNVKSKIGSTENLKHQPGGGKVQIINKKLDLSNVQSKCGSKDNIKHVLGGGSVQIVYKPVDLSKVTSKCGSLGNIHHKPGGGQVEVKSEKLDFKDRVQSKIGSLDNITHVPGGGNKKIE
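Compound effects on tau fibrillization are measured by Alexa 594 fluorescence polarization (ex 555, em 632 nm). K18 P301L tau is used at 15 uM with 0.24 uM labeled tracer, and 20 uM heparin induces aggregation over 6 hr at 37 C.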
FBPA coupling cs: qHTS Assay for Inhibitors of Fructose-1,6-bisphosphate Aldolase from Giardia Lamblia: Coupling assay counterscreen; coupling enzyme system counterscreen, AmpLite Red fluorescence; activity change, negative = inhibition, % at 58.2 µM, hits read low; 290,000 compounds, 0.67% hits; AID 2472, 2010; in the data active = activity change below about -30%
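Final compound at 57.5 uM, incubated 10 min at RT with coupling enzyme reagent (glyceraldehyde-3-phosphate), then 20 min with substrate and AmpLite Red detection. Fluorescence read at 525/598 nm; tests interference with the coupling assay, not aldolase inhibition.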
Sfp PPTase inh: qHTS Assay for Inhibitors of Bacillus subtilis Sfp phosphopantetheinyl transferase (PPTase) | 4'-phosphopantetheinyl transferase ffp (Bacillus subtilis), Q9F4F7 | Biochemical Sfp PPTase activity, qHTS | Potency, µM, without a hit: largest response in the series, negative = inhibition, usual class: inhibitors | 310,000 compounds, 3.5% hits | AID 1490, 2009;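 also: the enzyme is Sfp with the accession as filed and its product quenches rhodamine fluorescence; potency is read from the fitted curve at half-maximal effect; 0% = enzyme reaction without inhibitor and -100% = no enzyme wells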
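Fluorescence-quenching assay: 15 nM Sfp-PPTase preincubated 15 min at room temperature with compound, then 5 uM rhodamine-CoA and 12.5 uM BHQ-2-labelled YbbR peptide added. Fluorescence (ex 525/em 598 nm) read at start and after 30 min; difference gives rate.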
Tau fluor cs: Counterscreen qHTS for Inhibitors of Tau Fibril Formation, Fluorescence Polarization | tau K18 P301L Alexa594 fluorescence, heparin fibrillization | 280,000 compounds, 0.93% hits | Potency, µM (doses to about 57.7 µM), for the others: top-dose activity change, negative = decrease; also: potency is read from the fitted curve at half-maximal effect; nearly all actives have a fitted effect of over 55% in size
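Human tau K18 P301L (15 uM unlabeled, 0.24 uM Alexa 594-labeled) in 100 mM sodium acetate pH 7 with 20 uM heparin, 6 hr at 37 C. ThT 30 uM added, 1 hr ambient; Alexa 594 FP and total fluorescence read at 555/632 nm.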
Tau fibril ThT: qHTS for Inhibitors of Tau Fibril Formation, Thioflavin T Binding | Potency, µM (titrated, usually from 57.4 µM), without a hit: top-dose activity, negative = inhibition, most hits filed as inhibitors | 270,000 compounds, 2.1% hits | recombinant tau K18 P301L (four-repeat tau fragment), heparin-induced fibrillization, ThT fluorescence | AID 1460, 2008 | Microtubule-associated protein tau (Homo sapiens), P10636; also: potency is read from the fitted curve at half-maximal effect; nearly all actives have a fitted effect of over 55% in size
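Tau K18 P301L fragment (15 uM unlabeled plus 0.24 uM Alexa 594-labeled) in 100 mM sodium acetate pH 7 with compound, fibrillization induced by 20 uM heparin for 6 hr at 37 C. Thioflavin T (30 uM) added, fluorescence read after 1 hr (ex 450, em 510 nm).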
The depositor's hits bear a star; u = inconclusive; x = not tested or not shown; ! = not active in a repeat; [ ] = another dose, or the depositor's remark. Sampled rows, rich in hits. Any-hit rate of the full collection: about 5.2%. Unless noted, calls follow the shape of the dose curve; as a rule, active = well fitted curve in the direction sought with a large enough effect; inconclusive = small, poorly fitted or top-dose-only effect, or another doubt; inactive = no such curve, though single readings can be large; an effect the other way counts as inactive or inconclusive. Unless noted, % is scaled to controls: 0 for no effect and ±100 for the full control effect.

SMILES	Tau fibril FP	FBPA coupling cs	Sfp PPTase inh	Tau fluor cs	Tau fibril ThT
O=S(=O)(Nc1ccc(O)c(NS(=O)(=O)c2ccccc2)c1)c1ccccc1	x	x	40µM*	x	x
O=C(CSc1ncc(-c2ccc(Cl)cc2)[nH]1)Nc1ccccc1F	-4%	x	x	14µM*[quencher]	-22%
CC(C)NC(=O)N1CCC2(CC1)CCN(C(=O)c1csnn1)CC2	x	-1	14%	x	x
COc1ccc2c(c1)CCc1sc(NC(=O)c3cccc(Br)c3)nc1-2	-5%	x	x	u	u
N#Cc1c(-c2ccco2)cc(C2CC2)nc1N	2%	-1	32µM*	2%	-11%
COCCCNC(=S)NNC(=S)NCCCOC	-2%	3	45µM*	3%	0%
COc1cc2c(cc1OC)C(COc1ccccc1OC)N(C(=O)COc1ccc(Cl)cc1)CC2 (stereo not drawn)	9%	x	x	-6%	-7%
O=C1C(Cl)=C(N2CCN(Cc3ccccc3)CC2)C(=O)N1c1ccccc1	25µM*	0	8%	u	16µM*
Cc1ccc2nc3c(cc2c1)CN(Cc1ccco1)C(=NCC1CCCO1)S3 (stereo not drawn)	-2%	-3	u	-20%	-14%
CN1CCc2cccc3c2[C@H]1Cc1ccc(O)c(O)c1-3	20µM*!	-9	40µM*	22µM*[quencher]	18µM*
CCCCCn1c(-c2ccc(OC)c(OC)c2)nc2ccccc21	5%	x	x	-13%	-14%
CCC/C=N/Nc1nc2ccccc2s1	3%	1	-5%	u	u
COc1ccccc1CNc1ncncc1-c1cccc(C#N)c1	-7%	1	3%	-8%	-9%
Cc1cc(C)c(Nc2nn3c(=O)c4cc5c(cc4nc3s2)OCO5)c(C)c1	u	x	x	-27%	28µM*
Cc1nn(CC(=O)NC2C(=O)N3C(C(=O)O)=C(CSc4nnnn4C)CSC23)cc1Br (stereo not drawn)	-12%	0	u	-7%	u
Cc1cc(/C=C2\SC(=S)N(C)C2=O)c(C)n1-c1ccc(O)cc1	u	-4	-1%	8.9µM*[quencher]	6.3µM*
CCCCN(CCCC)S(=O)(=O)c1ccc2oc(C(=O)NCc3ccc(C)cc3)c(C)c2c1	-7%	x	x	-13%	-3%
COc1ccccc1NC(=O)c1sc2nc(-c3ccco3)ccc2c1N	9%	-1	-23%	u	u
COc1cc(/C=C(\C#N)c2nc3ccccc3[nH]2)cc(Cl)c1OCc1ccccc1Cl	u	x	x	u	-2%
CCOC(=O)C1=C(C)N=c2s/c(=C3\C(=O)Nc4ccccc43)c(=O)n2C1c1ccc2c(c1)OCO2 (stereo not drawn)	u	1	3%	u	18µM*
S=C1Cc2ccccc2N1	u	0	3.2µM*	8.9µM*[quencher]	0.71µM*
CCOC(=O)C1CCc2sc(N)c(C#N)c21 (stereo not drawn)	0%	-13	50µM*	-12%	-14%
CCOc1cc(/C=N/Nc2cccc(C(=O)O)c2)ccc1OC(=O)c1ccccc1	7%	5	1%	u	u
COc1ccc(C(CNC(=O)Cn2c(=O)oc3ccccc32)N(C)C)cc1 (stereo not drawn)	x	x	20µM*	x	x
COc1ccc(CCNC(=O)c2ccc3c(c2)CCN3S(=O)(=O)c2ccc(Cl)cc2)cc1	-8%	x	x	u	-9%
SMILES	Tau fibril FP	FBPA coupling cs	Sfp PPTase inh	Tau fluor cs	Tau fibril ThT
CC(C)c1nn2c(=O)cc(COC(=O)c3ccc(NC(=O)C4CCCCC4)cc3)nc2s1	-1%	x	x	3%	3%
COc1ccc(NC(=S)N2CCN(C(=O)c3ccco3)CC2)cc1	x	-2	-1%	x	x
Cn1cc(P(=O)(N2CCOCC2)N2CCOCC2)cc1P(=S)(N1CCOCC1)N1CCOCC1	-4%	-1	20µM*	-2%	-9%
NS(=O)(=O)c1ccc(NC(=S)NCc2cccs2)cc1	1%	1	20µM*	-7%	-3%
COc1ccc(NC(=O)c2cccs2)cc1	0%	-3	12%	-2%	-13%
O=C(O)C1Cc2[nH]cnc2C(c2ccccc2O)N1 (stereo not drawn)	-2%	-1	79µM*	-2%	-6%
COc1cc(S(=O)(=O)NCCc2c(C)[nH]c3ccc(C)cc23)ccc1Br	u	x	x	14µM*[quencher]	u
CCn1ccc2c(OCC(=O)Nc3ccc(C)c(Cl)c3)cccc2c1=O	-6%	x	x	u	-14%
COc1ccc(N2CCN(CCC3Oc4cc([N+](=O)[O-])ccc4NC3=O)CC2)cc1 (stereo not drawn)	13%	1	9%	u	7.9µM*
Cn1c2ccccc2c2ncn(Cc3ccco3)c(=O)c21	3%	-1	-2%	-2%	12%
COc1ccc(OC)c(C(=O)CSc2nc3cccnc3n2C)c1	2%	-40*	79µM*	0%	-3%
O=C(O/N=C\c1ccc(N2CCCCC2)c([N+](=O)[O-])c1)c1cccc(Cl)c1	6%	-2	-2%	-24%	u
COc1ccc(Cl)cc1NS(=O)(=O)c1c(C)[nH]c(=O)[nH]c1=O	u	1	24%	u	28µM*
O=C1CC(=O)c2c1cccc2[N+](=O)[O-]	u	-16	79µM*	5.6µM*[quencher]	x
Cc1[nH]c2ccccc2c1/C=N/NC(=O)c1cccc(S(=O)(=O)Nc2cccc(C(F)(F)F)c2)c1	u	-20	22%	8.9µM*[quencher]	u
Cc1cc2cc(CNC(=O)c3cc4ccccc4o3)ccc2n1C	-4%	0	10%	-15%	u
Clc1ccc(-n2cnnn2)cc1	-5%	-2	12%	-2%	-8%
CCOc1ccc2c(c1)[C@@H]1C=CC[C@@H]1[C@H](c1ccccc1Cl)N2	10%	x	x	u	u
CCOc1ccc(C(Nc2cccnc2)c2cc(Cl)c3cccnc3c2O)cc1 (stereo not drawn)	-2%	-25	u	-6%	-5%
CCCN(CCC)CC(O)Cn1cc(/C=C/C(=O)c2ccc(C)cc2)c2ccccc21 (stereo not drawn)	-12%	x	x	u	18µM*
O=C(O)c1cc(O)c2c(c1)[C@H]([C@H]1c3cc(C(=O)O)cc(O)c3C(=O)c3c(O[C@@H]4OC(CO)C(O)C(O)C4O)cccc31)c1cccc(O[C@@H]3OC(CO)C(O)C(O)C3O)c1C2=O (stereo partly drawn)	u	-39*	56µM*	u	22µM*
